Laboratory results taken from PubChem BioAssay (NCATS).
Results filed as inconclusive are left out. Entries that show only a call come without a potency. Calls of active or inactive are those of the source. The call rests on the fitted dose curve; in most records, active means well fitted cell-killing curve with a large enough effect; inconclusive means small, poorly fitted or top-dose-only effect, or effect the other way; inactive means flat fitted curve, though single readings scatter.
Potency means the concentration at half of the fitted maximal effect.

Each compound was assayed on Hek293T (assay: Primary qHTS to identify gynecologic anti-cancer compounds using libraries of approved drugs and bioactive compounds (AID 1345084; further: nearly all actives have a fitted effect of over 55% in size)). Conditions: Gynecologic cancer cell panel viability, ATPlite luminescence, 48 h, control line for the selectivity index; series mostly up to 57.5 µM.
Method in brief: (§1)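 Cell viability after 48 h drug treatment, ATPlite luminescence readout; five doses.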
With `Nc1ccc(C(=O)Nc2ccccc2N)cc1` the Potency was “inactive”. With `O=C1OC(c2ccc(O)cc2)(c2ccc(O)cc2)c2ccccc21` the Potency was “inactive”. `COc1cc(C=C2CCC/C(=C\c3ccc(O)c(OC)c3)C2=O)ccc1O` was tested, and the Potency was “inactive”.

What follows are compounds tested on JEG-3 in the same assay as above. Conditions: Gynecologic cancer cell panel viability, ATPlite luminescence, 48 h; series mostly up to 57.5 µM.
Method in brief: as §1
With `Cc1cc(N)c2cc(NC(=O)Nc3ccc4nc(C)cc(N)c4c3)ccc2n1` the Potency was “inactive”. `COc1ccc(OC)c(C(O)CNC(=O)CN)c1` (stereo not given) was tested, and the Potency was “inactive”. For `Cc1c(C(C)C)c(=O)n(-c2ccccc2)n1C`, the Potency was “inactive”. `N[C@H](Cc1c[nH]c2ccccc12)C(=O)O` was tested, and the Potency was “inactive”. `O=C(Nc1ccc(Oc2ccc(Cl)cc2)c(Cl)c1)c1cc(I)cc(I)c1O` was tested, and the Potency was “inactive”. In the case of `CN(C)C(=S)SC(=S)N(C)C`, the Potency is reported as “inactive”. In the case of `CCCN1CCCC[C@H]1C(=O)Nc1c(C)cccc1C`, the Potency is reported as “inactive”. In the case of `COc1cc(-c2ccc(=O)[nH]n2)ccc1OC(F)F`, the Potency is reported as “inactive”. In the case of `Oc1ccc(O)cc1`, the Potency is reported as “inactive”. `CN1CCCC(CC2c3ccccc3Sc3ccccc32)C1` (stereo not given) was tested, and the Potency was “inactive”. In the case of `OC[C@H]1O[C@@H](n2cnc3c(=S)nc[nH]c32)[C@H](O)[C@@H]1O`, the Potency is reported as 2510 nM (active). With `O=c1c(-c2ccccc2)c1-c1ccccc1` the Potency was “inactive”. In the case of `CC(C)(C)CC(C)(C)c1ccc(OCCOCC[N+](C)(C)Cc2ccccc2)cc1`, the Potency is reported as “inactive”. With `CO/N=C1\CN(c2nc3c(cc2F)c(=O)c(C(=O)O)cn3C2CC2)CC1CN` (stereo not given) the Potency was “inactive”. `C/C=C(/C(=C/C)c1ccc(O)cc1)c1ccc(O)cc1` was tested, and the Potency was “inactive”. In the case of `CCCSS/C(CCO)=C(\C)N(C=O)Cc1cnc(C)nc1N`, the Potency is reported as “inactive”. `CC(=O)Oc1ccc(C(c2ccc(OC(C)=O)cc2)c2ccccn2)cc1` was tested, and the Potency was “inactive”.
